About 83,000 compounds went through this panel and 20% of them were active in at least one assay; those are over-represented in the sample as a whole.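 Interpretation: 100, growth as untreated; towards 0, rising growth inhibition; 0, no net growth; 0 to -100, cell death. Compounds scoring below 10 were considered active.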 A number with no mark means an inactive call. Calls of active or inactive are those of the source.

The assay relates to SK-MEL-5 melanoma. In words: NCI-60 one-dose screen, 48 h (100 = growth as untreated, 0 = no growth, -100 = all killed). The following applies: 10 µM. As for the experimental part: Growth inhibition of the SK-MEL-5 human tumor cell line is measured as a screen for anti-cancer activity. Cells are grown in 96 well plates and exposed to the test compound for 48 hours. Compounds are tested at a single concentration, which is 10^-5 M for most compounds. The reported endpoint is percent growth (GI% or GIPRCNT), where numbers from 0 - 100% represent growth inhibition, and numbers from -100% - 0 represent cell death. For example, a value of 40 represents 60% growth inhibition. A value of 0 means no net growth occurred over the course of the experiment. A value of -40 indicates 40% of cells at the beginning of the experiment died by the end of the experiment. A value of -100 means all cells are dead at the end of the experiment.
NCI-60 Human Tumor Cell Lines Screen was performed using the standard one-dose NCI protocol, which is described in more detail at https://dtp.cancer.gov/discovery_development/nci-60/default.htm.
Compounds with GIPRCNT values below 10 were considered active. Activity score was based on GIPRCNT using the following formula: […]
Score is 0 for GIPRCNT values of 100 or above, 50 for GIPRCNT values of 0, and 100 for GIPRCNT values of -100.
Turning to `O=C(Nc1ccc(OS(=O)(=O)c2ccccc2)cc1)C12CC3CC(CC(C3)C1)C2`, the growth was 32%. For `NC(=S)N=Nc1c(O)c2ccccc2c2ccccc12` the value was -99% (active). The same measure for `O=C(c1ccc(Cl)cc1Cl)N1CCOCC1`: 96.3%. For `CCCCCCN(CCCCCC)CC(O)c1ccc2c3c(cccc13)CC2` (stereo not given) the value was 59.7%; for `COc1ccc(-c2nc(-c3nc4ccc(Cl)cc4[nH]3)c3ccccn23)cc1`, 50.7%; for `C/C(N)=C(\C#N)C(=O)c1ccccc1`, 99.5%. On to `COc1cc([C@@H]2c3cc4c(cc3C(Br)[C@H]3COC(=O)[C@H]23)OCO4)cc(OC)c1OC` (stereo not given in full), for which the growth was -64.9% (active). The same measure for `Cc1cccc2c1O/C(=C\c1ccc([N+](=O)[O-])o1)C2=O`: -83.5% (active).

Consider `COc1cc(Cc2cc(-c3ccc(Cl)cc3)n[nH]c2=O)ccc1O`, for which the growth was 80.7%. For `C[N+](C)(C)c1ncnc2nc[nH]c12` the value was 85.4%; for `O=C1c2ccc3c4c(ccc(c24)C(=O)N1CCNCc1ccccc1)C(=O)N(CCNCc1ccccc1)C3=O`, -97.9% (active); for `CCN(CC)CCC(CNc1c(C)cnc2cc(Cl)ccc12)c1ccc(Cl)cc1` (stereo not given), -94.2% (active). The same measure for `COc1ccc(-c2cc(-c3ccc(N(C)C)cc3)c(C#N)c(N3CCCC3)n2)cc1`: 58.5%; for `CC(=O)N1N=C(c2ccc(Cl)cc2)CC1c1sc(Cl)nc1Cl` (stereo not given): 89.5%; for `COc1ccc(OC)c2c1C(=O)CC2C` (stereo not given): 94.4%.

Turning to `Cc1nc2oc3ccccc3c(=O)c2cc1C(=O)NCc1ccccc1`, the growth is 81%.

With `Cc1cccc(C)c1NC(=O)c1sc2nc3c(cc2c1N)C(=O)CCC3`, the growth is 57.7%.

Consider `COc1cc(C(=O)/C=C/c2cc(-c3cc(OC)c(OC)c(OC)c3)n[nH]2)cc(OC)c1OC`, for which the growth was 21.3%.

For the compound `CCN(CC)CCN1CC(=O)Nc2cc(Cl)ccc21`, the growth is 98.6%. Turning to `CC/C(=C(/c1ccc(OCCN(C)C)cc1)c1ccc(OC(=O)CCCCC(=O)c2c(C)[nH]c(/C=C3\N=C(c4ccc[nH]4)C=C3OC)c2C)cc1)c1ccccc1`, the growth was 36.4%. Regarding `CN(C)CCOc1nc2ccccc2c2c1-c1ccc(Cl)cc1C2=O`, the growth is -91.6% (active). The same measure for `Cc1nc2ccccc2c(N)c1-c1cc(C)c2c(C)nc3ccccc3c2n1`: 62.1%. As for `COc1ccc(-c2cc(-c3cccc(NS(C)(=O)=O)c3)nc(N)c2C#N)cc1`, the growth is 13.6%. Take `C#Cc1ccc(-n2c(/C=C/c3ccc(O)cc3)nc3ncccc3c2=O)cc1`: the growth was 22.3%.

On to `O=C(Nc1cccc(-n2cc(-c3ccncc3)c(-c3ccc(O)c(Cl)c3)n2)c1)c1ccc(N2CCOCC2)c(C(F)(F)F)c1`, for which the growth was 40.9%. The same measure for `Cc1ccc(N=Nc2c(N)nc(N)[nH]c2=O)cc1C`: 101%; for `CSc1nn(-c2ccccc2)c2ncnc(Oc3ccc(C)cc3)c12`: 94.5%; for `Cc1ccc(-c2n[nH]c(=O)c3noc(-c4ccc(C)cc4)c23)cc1`: 15.9%.

For `O=C(Nc1cccc(Cl)c1)Nc1nccs1`, the growth was 89.7%. The same measure for `COc1ccc(-c2nn(-c3cccc(NC(=O)Nc4cccc(C(F)(F)F)c4)c3)cc2-c2ccncc2)cc1Cl`: 2.68% (active); for `CSCCCNC(=O)c1ccc2c(c1)/C(=C/c1[nH]c(C)cc1C)C(=O)N2`: 30.5%. The same measure for `O=C(Nc1ccncc1)C(=O)c1cn(S(=O)(=O)c2cccc3ccccc23)c2ccccc12`: 68%.

For the compound `c1ccc(C(NC2CC3CCC2C3)c2ccccc2)cc1` (stereo not given), the growth was 99.7%.

For `CC(=O)[C@H]1CC[C@H]2[C@@H]3CCC4=CC(=O)C=C[C@]4(C)[C@H]3CC[C@]12C`, the growth was 82.5%.

Consider `O=C(Nc1ccncc1)C(=O)c1cn(S(=O)(=O)c2cc(Cl)cc(Cl)c2)c2ccccc12`, for which the growth was 62.7%. Consider `Cc1cc(C)c(CCc2cc(C)c(C)cc2C)cc1C`, for which the growth is 103%. The same measure for `CC(C)(C)c1cc(Br)cc(C(C)(C)C)c1O`: 102%. The same measure for `N#CC1=C(Nc2ccccc2Cl)SC(c2ccccc2O)NC1=O` (stereo not given): 103%; for `CCN(CC)CCCC(C)Nc1ccc2ccc(Cl)cc2n1` (stereo not given): 97.7%; for `Cc1cc(C)c2c(n1)sc1c(Nc3ccc(Cl)cc3)ncnc12`: 32.7%.

(Values after PubChem BioAssay (NCI).)
